This is an account of results in PubChem BioAssay (NCATS).

Inconclusive results are not listed. Entries that show only a call come without a potency. Activity calls are given as the source filed them. The call rests on the fitted dose curve; in most records, active means well fitted inhibition curve with a large enough effect; inconclusive means small, poorly fitted or top-dose-only effect; inactive means no such curve, though single readings can be large or run the other way.
Potency means the concentration at half of the fitted maximal effect.

The assay deals with Tumor susceptibility gene 101 protein (Homo sapiens) (UniProt Q99816). Nature of the assay: qHTS Assay for Iinhibitors of HIV-1 Budding by Blocking the Interaction of PTAP/TSG101: Hit Validation (AID 651600). Further: nearly all actives have a fitted effect of over 70% in size. Conditions: PTAP peptide/TSG101 UEV interaction, biochemical assay; series mostly up to 57.5 µM. An outline of the steps: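 FITC-PTAP peptide (50 nM final) binding to Tsg101 binding domain (10 uM final) was measured by polarization after 20 min at r.t. with compounds, in 10 mM HEPES pH 7.5 buffer with 0.15 M NaCl and 0.01% Tween 20.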
Sequence of Tumor susceptibility gene 101 protein (Homo sapiens) (Q99816 whole entry, looked up, the tested form may be a part): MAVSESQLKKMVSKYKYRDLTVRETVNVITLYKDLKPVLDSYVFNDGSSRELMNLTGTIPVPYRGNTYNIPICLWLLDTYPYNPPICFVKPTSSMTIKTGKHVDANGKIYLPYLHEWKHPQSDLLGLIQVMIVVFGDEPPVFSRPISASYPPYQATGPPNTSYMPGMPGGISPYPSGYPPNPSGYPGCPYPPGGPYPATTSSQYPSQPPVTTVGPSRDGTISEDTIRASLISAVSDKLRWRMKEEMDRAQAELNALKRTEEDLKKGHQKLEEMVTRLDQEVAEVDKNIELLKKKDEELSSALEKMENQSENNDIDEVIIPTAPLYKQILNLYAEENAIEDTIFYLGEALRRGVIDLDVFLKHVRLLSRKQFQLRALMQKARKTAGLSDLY
Background: Quantitative high-throughput screening tests each substance at several concentrations.
With `CC(=O)Nc1ccc(N=Cc2c(O)ccc3ccccc23)cc1`, the Potency is 29.1 µM (active). As to `N#Cc1c(SCC(=O)Nc2nc3ccc(Br)cc3s2)sc2c(O)cc(=O)[nH]c12`, the Potency result was “inactive”.

On to `O=C1NC(c2ccco2)Nc2sc3c(c21)CCN(Cc1ccccc1)C3` (stereo not given), for which the Potency result was “inactive”. Consider `Clc1ccc(-c2nnc3sc(-c4ccc(Br)o4)nn23)cc1`, for which the Potency was 4.61 µM (active). In the case of `Cc1ccc2nc(-c3ccco3)c(Nc3ccccc3)n2c1`, the Potency entry is “inactive”. Next, `CCCCC(=O)NC1=NC(=O)C(C)(C)S1`: “inactive”; `COc1ccc(-c2onc3ccc(Br)cc23)cc1`: “inactive”. For the compound `CCN(CC)c1ccc(/C=C(/C#N)c2nc3ccc(C)cc3[nH]2)c(OC(C)C)c1`, the Potency result was “inactive”. For `CCOC(=O)N1CCN(c2nc3ccccc3nc2C(C#N)S(=O)(=O)c2ccc(C)cc2)CC1` (stereo not given), the Potency result was “inactive”.

With `CC(=O)Nc1ccc(S(=O)(=O)Nc2nc3n(n2)C(c2ccccc2)C=C(c2ccc(Cl)cc2)N3)cc1` (stereo not given), the Potency result was “inactive”.

`O=S(=O)(Nc1cccc(-c2ccc(N3CCCCCC3)nn2)c1)c1cccc(F)c1`: the Potency entry was “inactive”. For `CN1CC=C2C(C#N)=C(N)C(C#N)(C#N)C(Cc3ccccc3)C2C1` (stereo not given) the value was “inactive”; for `CNc1c2cccc(C)c2nc2c(C(=O)NCCN(C)C)cccc12`, 16.3 µM (active). Next, `COc1ccc(/C=C2/N=C(c3cccs3)OC2=O)cc1OC(C)C`: “inactive”; `COc1ccc2c(C=Nc3c(C)n(C)n(-c4ccccc4)c3=O)c(O)n(Cc3ccco3)c(=O)c2c1`: 29.1 µM (active).

For `O=c1oc2c(CN3CCCCC3)c(O)ccc2cc1-c1nc2ccccc2[nH]1`, the Potency is 18.3 µM (active). In the case of `O=C1CCCC2=C1Sc1ccc(Cl)cc1N2`, the Potency result was “inactive”. Consider `O=C(NCc1ccccc1Br)c1cccc2c1C(=O)c1ccc(N3CCC(Cc4ccccc4)CC3)cc1S2(=O)=O`, for which the Potency result was “inactive”. Consider `Cc1oc2cc(O)ccc2c(=O)c1-c1nncn1-c1ccccc1`, for which the Potency was 20.6 µM (active).

`O=C(O)c1ccc(-n2c(-c3ccc(Br)cc3)n[nH]c2=S)cc1`: the Potency result is “inactive”.

On to `CCCN(CCC)S(=O)(=O)c1ccc(C(=O)OCCN2C(=O)c3cccc4c(N5CCOCC5)ccc(c34)C2=O)cc1`, for which the Potency was 18.3 µM (active). Regarding `Cn1c(=O)c2[nH]c(COc3ccccc3)nc2n(C)c1=O`, the Potency result is “inactive”.

As to `Cc1ccc(C2C=C(c3ccc(Cl)cc3)Nc3nc(NS(=O)(=O)c4ccccc4)nn32)cc1` (stereo not given), the Potency entry is “inactive”. Next, `COc1cccc2c1C(=O)c1c(O)c3c(c(O)c1C2=O)CC(O)(C(C)=O)CC3OC1CC(O)C(O)C(C)O1` (stereo not given): 13 µM (active); `C1=C(c2ccc(-c3ccccc3)cc2)Nc2ncnn2C1c1ccco1` (stereo not given): “inactive”; `COc1ccc(OC)c(S(=O)(=O)Nc2cc3c(cc2C)n(C)c(=O)c(=O)n3C)c1`: “inactive”. Next, `Cc1ccccc1-n1c(SCc2c(C)noc2C)nnc1-c1cccnc1`: “inactive”; `Cc1cccc(NC(=S)NCCC(c2ccccc2)c2ccccc2)c1`: “inactive”; `O=C1c2cccc3c([N+](=O)[O-])ccc(c23)C(=O)N1c1ccc(Cl)cn1`: “inactive”.

Regarding `O=c1cc2oc3cc(O)c(O)cc3c(-c3ccccc3O)c-2cc1O`, the Potency is 13 µM (active). For `CCc1cc(C(=O)OC)c(NC(=O)CC2Nc3cc(C)c(C)cc3NC2=O)s1` (stereo not given), the Potency entry was “inactive”.

Take `Cc1cc(C)c[n+](-c2[nH]c(=O)sc2/C=N/NC([S-])=Nc2ccccc2)c1`: the Potency is 18.3 µM (active). For `Cc1ccc(CNC(=O)C2CCCN(S(=O)(=O)c3c(C)[nH]c(=O)[nH]c3=O)C2)cc1` (stereo not given) the value was “inactive”. As for `CC1=CC(=C(C#N)c2nc3ccccc3s2)C=C(C)N1c1ccc(F)cc1F`, the Potency was 13 µM (active).

On to `Cc1cc[n+](-c2[nH]c(=O)sc2/C=N/N=C(\[O-])c2ccccc2)cc1C`, for which the Potency was 10.3 µM (active). Consider `Cc1cc(Nc2cccc(Cl)c2C)n2ncnc2n1`, for which the Potency entry was “inactive”.

On to `CC(=O)n1c(C=Nc2ccc(Cl)cc2)c(O)c2ccccc21`, for which the Potency was 16.3 µM (active). Consider `O=C(NCc1cccc(C(F)(F)F)c1)c1cccc2c1C(=O)c1ccc(N3CCC(Cc4ccccc4)CC3)cc1S2(=O)=O`, for which the Potency was 14.6 µM (active). Next, `Fc1ccc(C2=CC(c3ccco3)n3ncnc3N2)cc1` (stereo not given): “inactive”; `COc1ccc(OC)c(/C=C(\C#N)c2nc(-c3ccc(F)cc3)cs2)c1`: “inactive”.
